The full list was thinned out, with hits kept by preference.
Pf apPOL block: Pf-apPOL DNA polymerase inhibition. hit rate 0.25% among 210,000. AID 1794808. Recombinant Pf-apPOL, molecular beacon fluorescence, 1.5 h. inhibition, % at 10 µM
mHTT-CaM PPI inh: inhibitors of human mutant huntingtin-calmodulin interaction; hit rate 3.6% among 190,000; AlphaScreen His-mHTT/GST-CaM binding, luminescence; P42858; inhibition, % at 15 µM;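 note: 0% = both proteins with DMSO and 100% = one protein alone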
* hit, by the source's call; · = no result given; ! = not active in a repeat. Cut-off read from the data, not from the text of the source: active = inhibition above about 50%; inactive = the rest.

SMILES	Pf apPOL block	mHTT-CaM PPI inh
O=C(NCc1ccccc1)c1ccc2c(c1)NC(=O)C1CCCN21 (stereo unspecified)	-5	15
COc1cccc(C2Oc3c(OC)cccc3C3CC(c4ccc(C)o4)=NN32)c1 (stereo unspecified)	-16	57*
COc1ccc(N(C)C(=O)c2nc(C)n(C3CCN(S(C)(=O)=O)CC3)c2C)cc1	-12	86*
CC1(C)CC(=O)C2=C(C1)N=C1c3ccccc3C(=O)C1C2c1ccc(Cl)cc1 (stereo unspecified)	-3	68*
O=C1CCCC2=C1C(c1cccc(Cl)c1)C1C(=O)c3ccccc3C1=N2 (stereo unspecified)	-10	4
Cc1ccc(NC(=O)CCN2CCN(C/C=C/c3ccccc3)CC2)cc1	-10	42
Cc1cccn2c(=O)c3cc(C(=O)NCc4ccco4)c(=N)n(CCc4ccccc4)c3nc12	-8	50*
Cc1c(C)n(CC(O)CNc2ccc(Cl)cc2)c2ccccc12 (stereo unspecified)	2	100*
Clc1nc(NCc2ccco2)nc(NC2CCCCC2)n1	·	-4
CC(=O)N1CCC2(CC1)N=C(c1ccccc1O)CC(c1ccc(C(C)C)cc1)N2 (stereo unspecified)	-5	7
CNC(=O)c1cc(Nc2nnc(-c3ccc(OC)cc3)c3ccccc23)ccc1OC	-30	50
COc1ccc(Cl)cc1Nc1nc(-c2ccncc2)cs1	-3	-2
Cc1ccccc1NCN1C(=O)S/C(=C\c2ccccc2)C1=O	0	53*
COc1cccc(/C=C2/C(=O)N(c3ccc([N+](=O)[O-])cc3)N=C2C)c1O	-4	22
O=C(O)c1cc(-c2ccc(-c3c(-c4ccco4)noc3-c3ccccc3)cc2)nc2ccccc12	74*	69*
Cc1ccsc1C(=O)N1CC2CC(NS(C)(=O)=O)C1C2 (stereo unspecified)	1	-7
Cc1ccc(NC(=O)CCS(=O)(=O)c2ccc(Br)s2)cc1F	-10	-10
O=C(Nc1cc([N+](=O)[O-])ccc1C(=O)Nc1cccnc1)c1ccccc1	-1	4
O=C1c2ccccc2NC(c2cc3c(cc2[N+](=O)[O-])OCO3)N1c1ccccc1 (stereo unspecified)	-1	90*!
CCOc1cc(/C=C2\Sc3ccccc3C2=O)cc(I)c1O	-6	71*
COc1ccc(Cl)cc1NS(=O)(=O)c1cc2c(s1)CCN(C(=O)C1CCC1)C2	0	25
COc1ccc(NC(=O)CCCc2ccccc2)cc1	-1	-7
Cc1ccccc1C1=N/C(=C\c2cccn2C)C(=O)O1	5	19
O=C(NCc1csc(C2CCN(S(=O)(=O)c3ccc(Cl)cc3)CC2)n1)C1CC1	0	4
CCN(CC)C(=O)COc1ccc2c(c1)oc(=O)c1cc(OC)ccc12	8	15
SMILES	Pf apPOL block	mHTT-CaM PPI inh
O=C1CC(c2ccccc2)CC2=C1C(c1ccc(C(F)(F)F)cc1)Nc1ccccc1N2 (stereo unspecified)	-2	86*
COc1ccc(-c2ccc(CCC(=O)O)n2-c2ccc(OC)cc2OC)cc1	-3	49
COc1ccc(/C=C/C(=O)Nc2ccc(Cl)cn2)cc1	-2	3
CCCN(CCC)c1c([N+](=O)[O-])cc([N+](=O)[O-])c2cccnc12	-2	80*
CCC(C)Nc1nc(-c2ccccc2O)nc2ccccc12 (stereo unspecified)	3	-85
CC1=NN(C(=O)c2cccc(O)c2)C(O)(c2ccc(Br)cc2)C1 (stereo unspecified)	0	42
Cc1cccc(Cn2cnc3c2c(=O)n(CC2CC2)c(=O)n3-c2ccccc2)c1	4	3
O=C(O)c1nccnc1C(=O)Nc1ccc2c(c1)OCO2	6	·
Cc1cccc(C(=O)Nc2ccc(N3CCN(Cc4cccs4)CC3)nc2)c1	0	3
Cn1c(=O)c2c(-c3ccccc3)n(-c3ccc(F)cc3)cc2n(C)c1=O	75*	41
O=S(=O)(N=C(c1ccc(Cl)cc1)N1CCOCC1)c1ccccc1	-5	-1
Cc1cc(NC(=O)CSc2nnc(-c3ccco3)c(-c3ccco3)n2)no1	-5	69*
Cc1ccnc(SC2CC(=O)N(c3ccccc3I)C2=O)n1 (stereo unspecified)	0	3
COc1cc(/C=C2/C(=O)N(c3cccc(Br)c3)N=C2C)ccc1OC(C)C	0	18
CC(=O)NC(c1ccco1)c1cc([N+](=O)[O-])c2cccnc2c1O (stereo unspecified)	-5	100*
CC(=O)Nc1cc(C(=O)NCc2ccccc2Br)c2ccc(C)nc2c1	33	55*
CN(CC(=O)Nc1ccc(Cl)cc1)S(=O)(=O)c1ccc2[nH]c3c(c2c1)CCCC3	1	66*
COc1cc(OC)c2c(-c3ccccc3)cc(=O)oc2c1C(CCN1CCOCC1)c1ccc(N(C)C)cc1 (stereo unspecified)	-6	94*
O=C(COc1cccc(Br)c1)Nc1ncn[nH]1	-2	25
c1cncc(-c2noc(C3CCCN3Cc3cccs3)n2)c1 (stereo unspecified)	-6	22
C=CCn1c(=N)n(CC(=O)c2ccc(Cl)c(Cl)c2)c2ccccc21	-4	-46
